# Laboratory results taken from PubChem BioAssay AID1053125 (Broad Institute, 2014).
# Measured potencies and affinities stand elsewhere. Activity calls are given as the source filed them.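 The calls were made as follows: active = viability loss whose fitted half-maximal concentration is at most twice the top valid tested dose; inconclusive = flat curve with 30 to 70% loss, or poor fit; inactive = the rest.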
# Experiment: HepG2 cell cytotoxicity, dose response, cytotoxicity control, ATP luminescence, cherry-pick, set 6 (AID 1053125);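 also: negative values mean loss of viability signal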
# Settings: HepG2 viability, ATP luminescence (CellTiter-Glo), 72 h; series mostly up to 26 µM
row,SMILES,outcome
1,Cc1cccn2c(=O)c3cc(C(=O)NCCN4CCOCC4)c(=N)n(Cc4ccc(F)cc4)c3nc12,inactive
2,O=[N+]([O-])c1cccc(-c2n[nH]c(=S)n2-c2ccc(Br)cc2)c1,inactive
3,CCC(C)NC(=S)N1CCN(Cc2ccc3c(c2)OCO3)CC1 (stereo not given),inactive
4,CCC(Sc1nc(N)c(NC(=O)c2ccc(OC)cc2)c(=O)[nH]1)C(=O)O (stereo not given),inactive
5,Cc1ccc2c(c1)-c1c(cnn1CC(=O)Nc1ccccc1N1CCN(C)CC1)CO2,inactive
6,Cn1cccc1/C=N/NC(=O)c1sc2cc(Cl)ccc2c1Cl,inactive
7,COc1ccc(C(=O)Oc2cc(N)n(S(=O)(=O)c3ccccc3)n2)cc1,inactive
8,CCN(CC)Cc1c(O)c(Cl)cc2c(C)cc(=O)oc12,inactive
9,CCOCCCNc1c(CC)c(C)c(C#N)c2nc3ccccc3n12,inactive
10,CCN(CC)c1ccc2cc(S(=O)(=O)c3ccc(Cl)cc3)c(=O)oc2c1,inactive
11,Nc1ccc2nc(-c3ccccc3)cnc2c1,inactive
12,CC(C)N1CCc2c(sc(NC(=O)Cc3ccccc3)c2C#N)C1,inactive
13,CC(C)C(=O)Nc1sc2c(c1C(N)=O)CCN(Cc1ccccc1)C2,inactive
14,COc1ccc(S(=O)(=O)Cc2ccc(C(=O)N3CCN(Cc4ccccc4)CC3)o2)cc1,inactive
15,CCOC(=O)c1c2ccc(OCC(=O)NN)cc2n2ccccc12,inactive
16,Cc1ccc2c(c1)N(C(=O)CCC(=O)NCCCN1CCOCC1)CC(C)O2 (stereo not given),inactive
17,N=c1c(C(=O)NCC2CCCO2)cc2c(=O)n3ccccc3nc2n1Cc1ccc(Cl)cc1 (stereo not given),inactive
18,[O-]/[N+](=C/c1ccccc1)c1ccccc1,inactive

row,SMILES,outcome
1,O=C(Cc1csc(-c2ccccc2)n1)NCc1ccccc1F,inactive
2,CCN(CC)CCCNc1nc(C)cc(COC)c1C#N,inactive
3,CCN(CC)CCNC(=O)c1sc2nc(-c3ccccc3)cn2c1C,inactive
4,O=C(NNc1cc(N2CCCC2)nc(N2CCCC2)n1)c1ccc([N+](=O)[O-])cc1,inactive
5,CC(C)(C)[C@H]1CCC(=O)N([C@H](CSc2ccccc2)Cc2ccccc2)CC1,inactive
6,Cc1nc2ccccc2c2oc(C(=O)NCCCN3CCC(C)CC3)cc12,inactive
7,CN1CCc2c(sc(NC(=O)C3CCCCC3)c2C(N)=O)C1,inactive
8,O=C1CCc2cc(S(=O)(=O)NC(Cc3ccccc3)C(=O)NCCC3=CCCCC3)ccc2N1 (stereo not given),inactive
9,CCOc1ccc2nc(NCCCNC(=O)c3cc(OC)c(OC)c(OC)c3)c(C#N)cc2c1,inactive
10,CCc1nnc(NC(=O)c2ccc(-c3ccccc3F)o2)s1,inactive
11,COc1ccc(C2CC(c3ccccc3)=NN2c2ccc(C(N)=O)cc2)cc1 (stereo not given),inactive
12,COc1cc(C(=O)OCC(C)=O)cc(NC(=O)c2ccco2)c1OC,inactive
13,CCC(=O)N1C(C(=O)NCc2ccc(OC)cc2)CSC1c1ccc(OC)cc1 (stereo not given),inactive
14,Cc1oc(/N=C/c2ccc(O)cc2O)c(C#N)c1C,inactive
15,CN(C)/C=C/C(=O)c1c(F)cccc1F,inactive
16,Clc1cccc(CN2CCN(Cc3nc(CCc4ccccc4)no3)CC2)c1,inactive
17,CC(=O)Oc1ccc2cc(-c3nc4ccccc4n3C)c(=O)oc2c1,inactive
